# Hit rate of the full screen: of about 38,000 compounds, about 1,200 (3.2%) showed an effect of 50% or more. The median lay at about -58%. For the sample, strong results were picked, then their nearest neighbours and some compounds at random.
# Tested on: Plasmodium falciparum
# Test: Calibr Malaria Delayed Death Assay SOP
# Format: functional, organism-based
# Parameters: scale not given: in the data most compounds retested in dose-response had high values
# Conditions: concentration 4.99e-06 (unit not given; other assays of the set use mol/L)
row,SMILES,Percent Effect
1,CCc1cnc(N)nc1N1CCCC2(CCOCC2)C1,-153.3%
2,CN(CCn1cnc(-c2ccccc2)c1-c1ncc[nH]1)S(C)(=O)=O,-10.43%
3,Cc1cc(C)n(CC(=O)N(CC2CN(C)CCO2)c2nccs2)n1 (stereo unspecified),-86.12%
4,Cc1ccc2c(c1)C1(CCNCC1)CC2OCC1CC1 (stereo unspecified),44.42%
5,COc1ccc(C(NCc2cccc(O)c2)C2CC2)cc1 (stereo unspecified),83.32%
6,CCc1nc(CN2CCCC(N(C)Cc3nc(C)c(C)o3)C2)no1 (stereo unspecified),-5.85%
7,OCC1(O)CCN(Cc2ccc(C3CCCCO3)o2)CC1 (stereo unspecified),-16.13%
8,Cc1ccc(C(CNCc2cccnc2)N2CCOCC2)s1 (stereo unspecified),-2.804%
9,CS(=O)(=O)CCCNC1(c2cccc(F)c2)CC1,-29.12%
10,CC(C)c1nc(CN2CCOC(CNc3cccnn3)C2)cs1 (stereo unspecified),-68.41%
11,O=C(C1CCOC1)N1C[C@H]2CN(Cc3cccnc3)C(=O)[C@H]2C1.O=C(O)C(F)(F)F (stereo partly specified),-57.45%
12,CN(C)c1ncccc1CNCc1cccc(O)c1,-22.48%
13,CN(C(=O)Cn1nc(-c2ccc(Cl)cc2)ccc1=O)C1CCS(=O)(=O)C1 (stereo unspecified),1.296%
14,Cc1cc(C[C@@H]2CCC[C@H]2NCc2ccccc2C)on1.O=C(O)CC(O)(CC(=O)O)C(=O)O,63.44%
15,CCN(CC)S(=O)(=O)c1ccc2c(c1)N(Cc1ccncc1)C(=O)CS2,-124.7%
16,CN1CCCc2cc(CNC(=O)c3ccncc3)ccc21,-23.61%
17,Cc1nc(N2CCCC2)ncc1C(=O)Nc1ccc(Br)cc1,-75.85%
18,CO[C@H]1CCN(Cc2cccs2)[C@@H]2CN(Cc3ccncc3)C[C@H]12.O=C(O)C(F)(F)F.O=C(O)C(F)(F)F.O=C(O)C(F)(F)F,59.98%
19,Cc1nccn1-c1ccc(C(C)NCc2ncc[nH]2)cc1 (stereo unspecified),-35.75%
20,CCCc1nnc(N2CCC3(CC2)CN(C)C(=O)O3)o1,-93.43%
21,CN(Cc1cccc(C#N)c1)c1ncc(C(N)=O)cc1Cl,-70.4%
22,O=C1CC2(CCN(CCCO)CC2)CN1Cc1ccc(F)c(F)c1,-28.18%
23,CC1CCN(CC2(O)CCCN(Cc3cccc(F)c3F)C2=O)CC1 (stereo unspecified),-78.62%
24,O=C(Nc1cn[nH]c1)NC1CCN(c2ccccc2OC(F)F)C1 (stereo unspecified),-124.3%
25,CC(=O)N1CCN(C(=O)Nc2ccc(Cl)cc2)[C@H]2CS(=O)(=O)C[C@H]21,-18.79%
26,CC(C)CC(CO)NS(=O)(=O)Cc1ccon1 (stereo unspecified),-57.79%

row,SMILES,Percent Effect
1,Fc1cccc(C2(CNC3CCCNC3)CCOCC2)c1 (stereo unspecified),-89.15%
2,Cc1cc(C)c2[nH]c(C(=O)NCCN3CCCC3=O)c(C)c2c1,-119.1%
3,Cc1csc(NC(=O)C2CCN(Cc3cccc4c3OCCO4)CC2)n1,-33.92%
4,COc1ccc(CN(CCC#N)CCN2CCOCC2)cc1OC,-48.91%
5,CN1CCN(C[C@@H]2OC[C@H]3CN(Cc4cccc(F)c4)CC[C@H]32)CC1.O=C(O)C(F)(F)F.O=C(O)C(F)(F)F.O=C(O)C(F)(F)F,17.46%
6,c1ccc2sc(N3CCCN(c4ncnc5c4CCNC5)CC3)nc2c1,85.14%
7,CC1CCN(CC(O)Cn2cnc3ccc(Cl)cc3c2=O)CC1 (stereo unspecified),28.19%
8,Cc1nc(CN2CCCC(NCc3ccc4c(c3)CCO4)C2)no1 (stereo unspecified),-110.8%
9,Cc1noc(Cl)c1CCC(=O)N1CCc2sccc2C1,53%
10,Cc1cc(NC(=O)N2CCCC2C(=O)NC2CC2)c2ncccc2c1 (stereo unspecified),-118%
11,CC(C)(C)c1nc(CN(Cc2ccccc2Cl)C2CCCC2)no1,-109.5%
12,CN1CCCCC1C(=O)N1CCN(c2ccccc2C#N)CC1 (stereo unspecified),8.936%
13,CC(C)Nc1ccnc(N2Cc3cnc(C(C)(C)C)nc3C2)n1,49.86%
14,CCc1c(C)nc2ccccc2c1N1CCC(NC(C)=O)CC1,21.66%
15,CCOC(=O)[C@H]1[C@@H](O)C(=O)N(C)C12CCN(C(=O)C(CC)CC)CC2,-15.32%
16,Cc1cccc(CN2CCC(c3nnsc3S(C)(=O)=O)CC2)c1,-50.13%
17,COc1ccc(COCC(O)CNC(=O)c2cc(C)oc2C)cc1 (stereo unspecified),-54.86%
18,CCCNCc1cn(Cc2ccccc2)nc1-c1cccnc1.Cl,57.61%
19,CN1C(=O)CC(c2cnn(C)c2)C12CCN(C(=O)c1ccco1)CC2 (stereo unspecified),-26.83%
20,Clc1ccccc1C1(c2ccnc(-c3ccncc3)n2)CCNCC1,82.92%
21,Cc1ccc2c(c1)C(N(C)C)CC21CCN(CCO)CC1.O=C(O)C(F)(F)F.O=C(O)C(F)(F)F (stereo unspecified),74.01%
22,CN1CCCCc2c1nc1c(c2N)CCC1.O=C(O)c1cc([N+](=O)[O-])ccc1Cl,64.96%
23,CCC(Nc1cccc(Oc2ccccn2)c1)C(N)=O (stereo unspecified),-89.12%
24,NCc1ccc(Oc2cccc(Cl)c2Cl)cc1,19%
25,O=C(NCc1ccc2c(c1)OCO2)c1ccccc1C1CCNC1 (stereo unspecified),-7.767%
26,CC(C)c1nccn1-c1cncc(C2CCCN(C3CCCCC3)C2)n1 (stereo unspecified),18.59%

row,SMILES,Percent Effect
1,Cc1[nH]nc(CCC(=O)N2CCc3c(nc[nH]c3=O)C2)c1C,-169.9%
2,CCC1(CC)CC(=O)N(CC(O)c2cccc(F)c2)C1=O (stereo unspecified),-47.43%
3,Cn1cc(CN2CCCN(CCCc3ccccc3)CC2)cn1,-23.65%
4,CN(Cc1ccco1)C[C@@H]1OC[C@H]2CN(Cc3nccs3)CC[C@H]21.O=C(O)C(F)(F)F.O=C(O)C(F)(F)F,-54.97%
5,Cc1c(C)n(Cc2ccncc2)c2nc3c(c(N)c12)CCCC3,-16.59%
6,COCCN1CCC2(CC1)CC(NCc1ccc(C)s1)c1ccccc12.O=C(O)C(F)(F)F.O=C(O)C(F)(F)F (stereo unspecified),76.07%
7,CS(=O)(=O)NCc1nnc2n1CCN(Cc1nccs1)C2,-79.56%
8,Cn1c2c(c(=O)n1C)CN(C(=O)c1cccc(F)c1)CCC2,-64.91%
9,CCN1CCN(C2CCN(Cc3ncc(C(C)(C)C)o3)CC2)C1=O,51.71%
10,CCOCCCNC(=O)Cc1cccc(F)c1,-98.72%
11,Cc1cnn(CC2CN(Cc3nc(-c4ccco4)no3)CCO2)c1 (stereo unspecified),-38.17%
12,CC(C)c1nccc(C2(c3ccccc3Cl)CCNCC2)n1,83.06%
13,Cc1[nH]c2ccccc2c1-c1ccnc(N[C@@H](CO)C(C)C)n1,-14.55%
14,Cc1nnc([C@@]23CCO[C@@H]2CCN(Cc2cccc4ccccc24)C3)o1,-36.67%
15,Cc1nn(C)c(N2CCOCC2)c1CNCc1cccnc1,-102.1%
16,CCOc1ccc2nc(CN3CCC(CN)C3)ccc2c1 (stereo unspecified),85.08%
17,O=C(NCCn1ccnc1)c1ccn(-c2ccc(F)cc2)n1,-157.5%
18,Cc1nc(C2CCNCC2)cc(N(C)Cc2cc3cc(F)ccc3[nH]2)n1,75.18%
19,O=C(CN1CCCC(c2ccn[nH]2)C1)Nc1nc2c(s1)CCCC2 (stereo unspecified),85.91%
20,Cc1cc2[nH]c(=O)oc2cc1S(=O)(=O)N1CCC(N2CCCC2=O)CC1,-16.02%
21,O=C(CCn1cccc1)N1CCc2[nH]nc(COc3ccccc3)c2C1,-21.18%
22,Fc1ccc(OCc2nnc([C@H]3CCN(Cc4ccccn4)C3)o2)cc1,-10.02%
23,COc1ccccc1C1(CNCc2cccc(C#N)c2)CCOCC1,66.05%
24,COc1ccc(C(N)=O)cc1NCc1ncc(-c2cccs2)o1,-57.49%
25,OC1=C2C(=Nc3n[nH]c(O)c3C2c2ccccc2Cl)CCC1 (stereo unspecified),-169.8%
26,c1ccc(CN2CCC(NCCc3ccc4c(c3)CCO4)CC2)nc1,34.15%

row,SMILES,Percent Effect
1,COc1ccccc1CC(C)N(C)CCS(C)(=O)=O (stereo unspecified),-4.563%
2,Cc1n[nH]cc1CNCc1ccnc(OCC(F)(F)F)c1.Cl,-70.94%
3,CC(=O)N1CCCN(CC(C)(O)c2cccc(C(F)(F)F)c2)CC1 (stereo unspecified),-93.83%
4,CCCS(=O)(=O)N1CCOC2(CCCN(Cc3ccccn3)C2)C1.O=C(O)C(F)(F)F (stereo unspecified),-25.77%
5,CN1Cc2c(C(=O)NC3CCCCC3)ncn2-c2ccccc2S1(=O)=O.O=C(O)C(F)(F)F,-186.4%
6,CSc1ccc(CNC2(c3ccc(F)cc3)CCOCC2)cc1,28.49%
7,COC[C@@H]1CC[C@H]2[C@H](CCN2S(=O)(=O)c2cccc(F)c2)O1,-8.99%
8,COc1cc2c(cc1CNC(=O)C(C)n1ccnc1C(C)C)OCCO2 (stereo unspecified),8.922%
9,Cc1ccccc1-n1cc(CNc2ncnc3c2CCNCC3)cn1,25.52%
10,COc1cccc(-c2n[nH]cc2CNC2CCCN(C)C2)c1 (stereo unspecified),-88.31%
11,CCN1CCN(C2CCN(Cc3nnc(C(C)C)o3)CC2)C1=O,-127.6%
12,c1cc(CNCCc2cn3ccccc3n2)c2c(c1)OCCCO2,-61.04%
13,CC(C)n1c(=O)c2ccccc2n(CCN(C)C)c1=O.Cl,33.53%
14,Cc1nccn1-c1ccc(=O)n(CCNC(=O)c2ccccn2)n1,-133.3%
15,CCC(NCc1ccccc1)c1ccccc1OCC(=O)NC (stereo unspecified),63.6%
16,COc1ccc(CN2CCCC2)cc1Oc1cccc(C#N)n1,41.79%
17,CCc1c(C)n(CCC#N)c2nc3ccccc3n2c1=O,-59.08%
18,CC(=O)Nc1ccc(SCCCC(=O)NCC2CCCO2)nn1 (stereo unspecified),-99.67%
19,O=C(O)C(F)(F)F.c1ccc(C[C@H]2CN(Cc3nccs3)CC[C@@H]2OCC2CC2)cc1,38.1%
20,Cc1cc(NCC2CC(=O)Nc3ccccc32)nc(C)n1 (stereo unspecified),-157%
21,COc1ccc(NC2CCCN(Cc3cnc(N(C)C)s3)C2)cc1OC (stereo unspecified),-57.98%
22,CC(NCc1ccc(F)cc1)c1ccc2[nH]c(=O)[nH]c2c1 (stereo unspecified),-45.16%
23,O=C(CNc1cc(-n2cnnn2)ccc1F)Nc1ccccc1Cl,-49.6%

# From ChEMBL document CHEMBL3988442, “University of Dundee, Small-Polar-MMV Screening Library” (2021)
